Measurements: publication PMC4336329 (PLoS ONE, 2015)
Hit rate of the full screen: of about 310,000 compounds, about 14,000 (4.5%) showed an effect of 50% or more. Effects have a minus sign here. The entries come from a sample that favours strong results as a whole.

molecular target: human ether-à-go-go-related gene (hERG) potassium channel (human, UniProt Q12809); assay: primary screen, population patch clamp on CHO cells stably expressing hERG; higher = less effect of the substance
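Further: peak tail current of the secondary pulse compared with the same well before compound.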

Chain of human ether-à-go-go-related gene (hERG) potassium channel (Q12809 whole entry, looked up): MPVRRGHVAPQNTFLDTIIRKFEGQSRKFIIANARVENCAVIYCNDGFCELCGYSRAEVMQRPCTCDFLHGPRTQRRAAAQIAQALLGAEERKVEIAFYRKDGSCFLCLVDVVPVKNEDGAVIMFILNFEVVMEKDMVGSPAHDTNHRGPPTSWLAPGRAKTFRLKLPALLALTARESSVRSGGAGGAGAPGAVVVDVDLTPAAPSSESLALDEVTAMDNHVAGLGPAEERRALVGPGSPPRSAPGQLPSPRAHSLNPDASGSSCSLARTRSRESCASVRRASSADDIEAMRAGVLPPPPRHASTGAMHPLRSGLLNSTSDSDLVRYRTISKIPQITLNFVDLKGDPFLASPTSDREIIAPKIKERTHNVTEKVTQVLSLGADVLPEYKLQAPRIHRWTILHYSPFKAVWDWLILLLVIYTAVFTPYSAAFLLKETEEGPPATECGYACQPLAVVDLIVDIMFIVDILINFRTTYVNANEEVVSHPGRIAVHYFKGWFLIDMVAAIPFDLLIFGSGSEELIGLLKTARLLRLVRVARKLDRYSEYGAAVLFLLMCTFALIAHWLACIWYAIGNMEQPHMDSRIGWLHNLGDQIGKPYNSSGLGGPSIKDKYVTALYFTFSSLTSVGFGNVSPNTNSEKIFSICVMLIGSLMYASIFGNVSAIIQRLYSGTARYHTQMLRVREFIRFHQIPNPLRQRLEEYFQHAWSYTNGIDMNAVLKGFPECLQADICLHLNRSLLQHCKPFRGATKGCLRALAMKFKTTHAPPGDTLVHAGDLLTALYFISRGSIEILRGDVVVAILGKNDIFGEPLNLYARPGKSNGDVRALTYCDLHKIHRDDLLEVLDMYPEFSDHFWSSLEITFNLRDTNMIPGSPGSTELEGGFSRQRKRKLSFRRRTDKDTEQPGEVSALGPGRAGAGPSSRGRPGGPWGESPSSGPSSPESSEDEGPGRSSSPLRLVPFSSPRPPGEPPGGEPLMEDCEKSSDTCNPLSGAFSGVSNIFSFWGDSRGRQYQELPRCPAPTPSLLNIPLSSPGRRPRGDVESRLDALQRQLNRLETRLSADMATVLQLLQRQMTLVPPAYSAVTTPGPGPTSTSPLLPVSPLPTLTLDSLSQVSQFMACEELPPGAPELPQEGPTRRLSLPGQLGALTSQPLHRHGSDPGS

Row | Structure (SMILES) | hERG current change (%, negative = inhibition) at 10uM [%]
1 | CCc1nc(N2CCC(C)CC2)c2oc3ccccc3c2n1.Cl | 5.55
2 | O=C(c1cccc([N+](=O)[O-])c1)c1ccc2c(c1)OCCOCCOCCO2 | -52.8
3 | O=CN1CCN(C(=O)c2cccc([N+](=O)[O-])c2)CC1 | -4.11
4 | CCSc1ccccc1C(=O)Nc1ccc([N+](=O)[O-])cc1OC | -51.9
5 | C#CCn1ccc(O)c(Cc2c(F)cccc2Cl)c1=O | 8.2
6 | O=C(Cn1nc(-c2ccccc2)ccc1=O)Nc1ccc(N2CCN(C(=O)c3cccs3)CC2)cc1 | -18.5
7 | Cc1cc(Nc2ccc(N3CCOCC3)cc2)c2cccc(C)c2n1.Cl | -56.6
8 | Cc1ccc(Cl)c2sc(N3CCN(C(=O)c4ccco4)CC3)nc12 | -10.3
9 | O=C(NCCOc1ccccc1F)c1ccc2c(=O)n3c(nc2c1)CCC3 | -20.8
10 | CSc1cccc(CN2CCCC(C(=O)Nc3cccc(-n4cccn4)c3)C2)c1 (stereo not drawn) | -28.6
11 | COC(=O)C1=C(O)/C(=C\c2ccc(OCC(=O)Nc3ccccc3OC)cc2)N=C1C | 0.751
12 | c1ccc(-n2c(Sc3cnccn3)nnc2-c2cccs2)cc1 | -33.3
13 | Cc1cccc(-n2c(N)c(C(=O)NCCN3CCOCC3)c3nc4ccccc4nc32)c1 | -57.1
14 | CN(CC(=O)N1CCN(c2ccccn2)CC1)S(=O)(=O)c1cccc2nsnc12 | -23.6
15 | CN(C)CCCN(C(=O)c1ccc2c(c1)CCCC2)c1nc2ccc(F)cc2s1.Cl | -66.9
16 | O=C(CSCc1ccc([N+](=O)[O-])cc1)N/N=C/c1cccnc1 | -60.2
17 | COc1ccc(Cc2nc3ccc(C(=O)NCCCSC)cc3o2)cc1OC | 0.503
18 | Cc1cccc(Cl)c1NC(=S)NCCc1ccccn1 | 11.9
19 | COCCCNC(=O)c1cc2c(=O)n3cc(C)ccc3nc2nc1NCC1CCCO1 (stereo not drawn) | -71.9

Row | Structure (SMILES) | hERG current change (%, negative = inhibition) at 10uM [%]
20 | CCOC(=O)c1ccc(NC(=S)N2CCN(CCN=CC3=C(O)CC(c4ccccc4)CC3=O)CC2)cc1 (stereo not drawn) | -19.9
21 | Cc1cccc(-c2nc(CS(=O)CC(=O)NC3CCCCC3)c(C)o2)c1 (stereo not drawn) | -3.93
22 | CCCS(=O)(=O)N1CCCC(C(=O)NCCCN2CCN(c3ccccc3F)CC2)C1 (stereo not drawn) | -21.1
23 | CC(=O)c1cccc(NC(=O)COc2cc3oc(=O)c(CC(C)O)c(C)c3cc2Cl)c1 (stereo not drawn) | -57.7
24 | Cc1cc(C(=O)NC2CC(C)(C)Cc3c2cnn3-c2ccccc2)n[nH]1 (stereo not drawn) | -19.2
25 | COc1cc2cc(C(=O)N3CCN(c4ccccc4OC)CC3)[nH]c2cc1OC | 24.5
26 | CCOC(=O)c1nn(-c2ccc(F)cc2)c2c1CC/C2=C/c1ccccc1 | 8.7
27 | O=C(C1CCN(Cc2ccc(OCc3ccccc3)cc2)CC1)N1CCCC1 | -47.1
28 | CCc1ccc(S(=O)(=O)NCc2cn3ccsc3n2)s1 | 6.83
29 | COc1cccc(OCC(O)CN2CCN(c3ccc(F)cc3)CC2)c1.Cl (stereo not drawn) | -58.6
30 | C/C(=N\N1CCN(Cc2ccc(Cl)cc2)CC1)c1ccc([N+](=O)[O-])cc1 | -72.6
31 | Cc1ccc(NC(=S)N(CCCN2CCOCC2)Cc2cccs2)c(C)c1 | -11.7
32 | COc1ccc(OC)c(/C=C/C(=O)N(C)CC(=O)Nc2ccc(N3CCOCC3)cc2)c1 | -8.78
33 | CN(C)CCCN(C(=O)CCSc1ccccc1)c1nc2cc3c(cc2s1)OCO3.Cl | -48.2
34 | O=C1N=C(N2CCCC2)S/C1=C\c1ccccc1 | 15.2
35 | CC1Cc2ccccc2N1C(=O)c1cc2sccc2n1Cc1ccc(F)cc1 (stereo not drawn) | 12.3
36 | CC(=O)c1ccc(NC(=O)C(C)NCc2ccccc2Cl)cc1 (stereo not drawn) | -0.834
37 | OCCN1CCN(c2nc(-c3ccccc3)nc3c2oc2ccccc23)CC1 | -6.34
38 | O=C(CSc1nnc(-c2ccncc2)s1)Nc1ccccc1 | 3.19

Row | Structure (SMILES) | hERG current change (%, negative = inhibition) at 10uM [%]
39 | O=S(=O)(c1ccc(F)cc1)N1CCC(n2cnc3ccccc32)CC1 | -39.7
40 | COc1cnc(-c2ccccn2)nc1NC(C)C | 7.65
41 | Cc1cc(C)nc(SCC(=O)NN)n1 | 21.1
42 | N#Cc1sc2nc3c(c(-c4ccco4)c2c1N)CCCC3 | -3.21
43 | COc1cccc2sc(N(CCCN(C)C)C(=O)c3ccc(S(=O)(=O)N4CCCc5ccccc54)cc3)nc12.Cl | -68.3
44 | COc1cc(CNc2ccccc2SC)ccc1O | 12.8
45 | COc1ccc(C)c2sc(N(CCCN(C)C)C(=O)c3ccc(S(=O)(=O)N(C)C)cc3)nc12.Cl | -61.5
46 | CC(C)CN1CCC(=O)N(CCO)CC1 | 1.33
47 | O=C(COC(=O)CNC(=O)c1ccccc1F)NC12CC3CC(CC(C3)C1)C2 | 0.652
48 | CC(NCc1ccc2c(c1)OCO2)C(=O)NC1CCCc2ccccc21.O=C(O)C(=O)O (stereo not drawn) | -22.6
49 | CCSc1nnc(NC(=O)COc2ccc(Cl)cc2)s1 | 24
50 | Cc1ccc2c(c1)nc(NCCCO)n2C | -3.54
51 | CCC[N+]1(CC#CC(O)(c2ccccc2)C2CCCCC2)CCCCC1.[Br-] (stereo not drawn) | 12.1
52 | Cc1ccc(C2c3[nH]c4ccccc4c3C[C@H]3C(=O)N(c4ccccc4C(=O)NCCN4CCOCC4)C(=O)N23)cc1 (stereo partly drawn) | -24.9
53 | O=C1C=C(NNC(=O)c2ccncc2)CC(c2ccccc2)C1 (stereo not drawn) | -1.64
54 | O=C(CN1C(=O)NC(c2ccccc2)(c2ccccc2)C1=O)NCc1ccccc1 | -31
55 | CN(C1CCCCC1)S(=O)(=O)c1ccc2c(c1)c(=O)c(C(=O)NCCCN1CCCC1)cn2C | -25.6
56 | CN(CCc1ccccc1)C1CCCN(S(=O)(=O)N(C)C)C1 (stereo not drawn) | -15.7
57 | O=C(Cc1ccc(-n2c(=O)c3ccccc3n(Cc3ccccc3Cl)c2=O)cc1)NCC1CCCO1 (stereo not drawn) | -1.93
